CHT allo act = CHT positive allosteric modulators, primary screen, cell-based, membrane potential dye, choline EC20; 310,000 compounds, 0.49% hits; AID 488977, 2010; B-score at 10 µM; High affinity choline transporter 1 (Homo sapiens), Q9GZV3; CHT-expressing cells; active compounds read high; LV-AA mutant CHT in HEK293 cells;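 active = initial fluorescence not abnormally high and integrated response B-score, plate-corrected, over 3 SD above library mean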
Kir21 inh = inhibitors of mouse Kir2.1 inward-rectifier potassium channel. HEK293-Kir2.1, FluxOR thallium flux fluorescence; active compounds read low. B-score at 10 µM. 310,000 compounds, 0.85% hits. AID 1672, 2009;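 active = fluorescence ratio B-score at or below minus 3 SD of library scores, with starting-brightness B-score within 2 SD, cut at about -4.2 in these data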;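 also: channel flux triggered by added potassium and thallium sulfate stimulus; B-score of peak minus minimum fluorescence over baseline after thallium stimulus; more negative B-score means stronger Kir2.1 block with less thallium influx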
ANO1 block = TMEM16A chloride channel inhibitors, primary screen, cell-based, HTS. Anoctamin-1 (Mus musculus), Q8BHY3. HEK293 TMEM16A/YFP iodide influx fluorescence, ionomycin. normalized B-score (activity score, 25-100; higher = stronger inhibition) at 10 µM. 310,000 compounds, 1.2% hits. AID 588511, 2011;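 active = ratio plate-corrected score three or more library SD toward inhibition, starting fluorescence score within five deviations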;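 also: score derived from kinetic fluorescence span divided by baseline fluorescence per well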
CHT block = inhibitors of human choline transporter CHT; High affinity choline transporter 1 (Homo sapiens), Q9GZV3; CHT-expressing cells, membrane potential dye, choline response; active compounds read low; B-score at 10 µM; 310,000 compounds, 0.86% hits;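 active = B-score over 3 SD under the library average, and starting fluorescence ratio not unusually high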;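 also: choline stimulus applied at its EC90 after an EC20 pre-addition; B-score computed on integrated fluorescence ratio after choline addition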
TMEM16A act = TMEM16A chloride channel activators or potentiators, primary screen, cell-based, HTS. HEK293 TMEM16A/YFP-H148Q/I152L, iodide quench fluorescence; active compounds read low. B-score at 10 µM. 340,000 compounds, 0.3% hits. AID 623877, 2012;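 active = fluorescence-ratio B-score plate-corrected deviation score at least 3 library SD below zero, with starting fluorescence score within 5 deviations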;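 also: channel opened by trigger with iodide after compound preincubation; score built on the fluorescence ratio of max minus min over baseline; more negative score means more quench and so TMEM16A activation or potentiation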
GPR7 antag = GPR7 receptor antagonists, primary screen, cell-based, fluorescence, single concentration | Neuropeptides B/W receptor type 1 (Homo sapiens), P48145 | GPR7-expressing cells, fluorescence antagonist assay | inhibition, % at 4.4 µM | 290,000 compounds, 1.1% hits | AID 1861, 2009; in the data active = inhibition above about 16%, passing the limit was not always enough;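 also: cells stimulated with the agonist NPW; 0% = agonist with vehicle and 100% = vehicle without agonist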
Target sequence (P48145 whole entry, looked up): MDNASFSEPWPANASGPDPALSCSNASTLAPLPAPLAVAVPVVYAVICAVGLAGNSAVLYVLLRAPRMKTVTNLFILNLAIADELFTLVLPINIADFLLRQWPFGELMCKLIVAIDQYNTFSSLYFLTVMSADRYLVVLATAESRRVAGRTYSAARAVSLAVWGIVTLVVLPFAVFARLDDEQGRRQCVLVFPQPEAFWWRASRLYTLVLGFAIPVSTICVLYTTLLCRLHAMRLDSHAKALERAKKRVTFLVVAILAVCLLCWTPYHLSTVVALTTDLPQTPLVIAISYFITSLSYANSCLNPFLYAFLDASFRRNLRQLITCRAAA
* hit, by the source's call; i = inactive; / = no result shown. Shown are actives, neighbours in structure and some others; about 3.7% of the full set was active somewhere.

SMILES	CHT allo act	Kir21 inh	ANO1 block	CHT block	TMEM16A act	GPR7 antag
O=C(c1ccc(-n2cncn2)c([N+](=O)[O-])c1)N1CCN(S(=O)(=O)c2cccc(F)c2)CC1	i	-0.05	i	i	i	/
O=C(OCCCOC(=O)c1ccc(O)cc1)c1ccc(O)cc1	i	-4.9*	i	i	i	-2
COc1ccc(/C=N/NC(=O)CSc2nnc(CCCc3ccc(OC)c(C)c3)o2)cc1	i	1.9	100*	i	i	4
CCCN(CC(=O)Nc1ccccc1OC)C(=O)c1ccc(S(=O)(=O)NCc2ccco2)cc1	/	/	/	/	-45*	/
CS(=O)(=O)N(CC(=O)NC1CC2CCC1C2)c1ccc(Oc2ccccc2)cc1 (stereo not drawn)	i	0.11	i	i	i	-1
CCc1ccc(S(=O)(=O)NCc2cn3ccsc3n2)s1	i	0.55	i	i	i	-7
CNC(=S)N(CCc1c(C)[nH]c2ccc(C)cc12)Cc1ccco1	i	-5*	i	i	i	4
CCN1/C(=C/c2ccc3cc(C)ccc3[n+]2CC)Sc2ccccc21	i	-15	i	i	i	44*
COC(=O)[C@@]1(Cc2ccccc2)[C@H]2C(=O)N(C)C(=O)[C@H]2[C@H]2CN=C(SC)N21	/	/	/	/	i	/
O=C(Nc1ccccc1N1CCCCC1)c1ccc(Cl)c([N+](=O)[O-])c1	i	-1	i	i	i	-7
O=C(C1CCN(C2CCN(Cc3ccsc3)CC2)CC1)N1CCOCC1	i	1.2	i	i	i	-6
CCCCC(=O)Nc1cc2nn(-c3ccc(OC)cc3)nc2cc1C	i	-0.91	i	i	i	-13
Cc1ccc(S(=O)(=O)N2CCC(=O)N(CCOCc3cccc(Cl)c3)CC2)cc1	i	-5.5*	i	i	i	7
CC(C)CC(=O)NC(NC(=S)Nc1sc2c(c1C#N)CCCC2)C(Cl)(Cl)Cl (stereo not drawn)	i	2.6	100*	i	i	-9
O=c1[nH]c(CSc2nc(-c3ccc(F)cc3)cs2)nc2ccccc12	i	0.04	i	i	i	-2
CC(C)C1O/C(=N/C(=O)Nc2ccc(Cl)c(Cl)c2)NC1=O (stereo not drawn)	i	2.1	100*	i	i	17
Cc1ccc(/C=C2/C(=O)ON=C2c2ccccc2)o1	i	-5.9*	25*	i	i	-14
CCCCCCCCCc1nc2sc3c(c2c(=O)n1NC(=O)c1ccc([N+](=O)[O-])cc1)CC(C)(C)OC3	i	-0.18	i	i	i	-3
CCn1cc(/C=C(\NC(=O)c2ccc(OC)c(OC)c2)C(=O)NCCCN2CCOCC2)c2ccccc21	/	0.81	/	/	-43*	7
Cc1ccc(NC(=O)CN2CCCC2)c2c1CC(C)(C)O2	i	0.29	i	i	i	-9
COc1ccccc1NC(=O)COC(=O)C1CC2CCCC(C1)C2=O (stereo not drawn)	/	/	/	/	i	/
CCOC(=O)C1(CC2CCCCO2)CCN(Cc2nccn2-c2cccc(C)c2)CC1 (stereo not drawn)	i	-0.02	i	i	i	19*
O=C(NC(=S)NC1C2CC3CC(C2)CC1C3)c1ccccc1 (stereo not drawn)	i	-0.52	i	i	-4.7*	-24
N#CC1=C(N)NC(SCc2ccc(Cl)cc2)=C(C#N)C12CCCCC2	i	-0.21	100*	i	i	7
N#C/C(=C\c1cccc(Oc2ccccc2)c1)C(=O)N1CCOCC1	i	-13*	i	i	i	-12
SMILES	CHT allo act	Kir21 inh	ANO1 block	CHT block	TMEM16A act	GPR7 antag
CC1(c2ccccc2)NC(=O)N(CC(=O)N2CCN(S(=O)(=O)c3cccc(C(F)(F)F)c3)CC2)C1=O (stereo not drawn)	/	/	/	/	i	/
COc1ccc(NC(=O)c2cc3ccccc3o2)cc1S(=O)(=O)N1CCCCC1	/	/	/	/	i	/
CN(C(=O)CSc1nc2[nH]ncc2c(=O)[nH]1)c1ccccc1	i	0.11	i	i	i	/
CC1CCN(CCC(=O)Nc2ccc(Br)cc2)CC1	i	-4.9*	i	i	i	-3
CC1C(=O)N2CCCc3cc(S(=O)(=O)NCc4ccccc4Cl)cc1c32 (stereo not drawn)	i	-1.8	i	i	i	-9
O=C1CCc2cc(S(=O)(=O)NCCc3ccccc3)cc3c2N1CC3	i	-0.98	i	i	i	/
Cc1cc([N+](=O)[O-])ccc1N(C)C	i	0.23	i	i	i	-9
O=C(c1ccccc1)C(Nc1cccc([N+](=O)[O-])c1)c1ccccc1 (stereo not drawn)	/	/	/	/	i	/
CC1(C)CC(=O)C(C(C2=C(O)CC(C)(C)CC2=O)c2ccc(Br)s2)C(=O)C1 (stereo not drawn)	i	-7.4*	i	i	i	-5
CCN(Cc1ccccc1)C(c1ccc(C)cc1)c1nnnn1C(C)(C)C (stereo not drawn)	i	-1.5	i	i	i	-3
FC(F)(F)c1ccc(NC(=S)NCc2ccccc2)cc1	i	-1.3	i	i	i	24*
O=S(=O)([N-]c1nc2ccccc2nc1-[n+]1ccc(-c2ccncc2)cc1)c1ccccc1	i	-1	i	i	-5.3*	-3
COc1ccc(CCNC(=O)C2CCC(C(C)(C)C)CC2)cc1OC (stereo not drawn)	i	-9.1*	i	i	i	-13
OC(CNC1CCCCC1)COCCOc1ccc(Br)cc1 (stereo not drawn)	i	-4.3*	i	i	i	10
COc1ccc(C(=O)N2CCCN(C)CC2)cc1S(=O)(=O)N(C)Cc1ccccc1	/	/	/	/	i	/
O=S(=O)(NC(=NCc1ccccc1)c1ccc(F)cc1)c1ccc(Cl)cc1	i	-0.39	i	i	i	5
O=C(CNC(=O)c1ccco1)NCc1ccc2c(c1)OCO2	/	/	/	/	i	/
Cc1ccc2c(c1)NC(c1cccs1)C1=C(CC(C)(C)CC1=O)N2 (stereo not drawn)	i	-1.7	i	i	-5.1*	16
CN(C)CCNC(=O)COc1ccc(C23CC4CC(CC(C4)C2)C3)cc1	i	-6.5*	i	i	i	18
CCOc1ccccc1OCC(=O)Nc1ccc(N2CCCCC2)cc1	i	-0.08	i	i	i	17*
COc1ccccc1NC(=O)CSc1c2c(nc3ccccc13)CCC2	i	-10*	i	i	i	-5
